Assay outcomes deposited in PubChem by SRMLSC.
Most compounds without a hit are left out; they make up all but 6.8% or so of the library.
NADH enzymes: inhibitors of PK/LDH coupling enzymes, profiling panel, artefact control, biochemical, MLSMR library. coupled PK/LDH NADH assays, four targets. IC50, µM (series often up to 10 µM), for inactives: top-dose inhibition. 0.02% of 65,000 active. AID 774, 2007;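 active = single-dose screening hits from any of four coupled enzyme assays that gave an IC50 when retested across doses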;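 also: the DPM-DC format reads NADH fluorescence rather than 340 nm absorbance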
A340 absorber: compound light absorbance at 340 nm, profiling panel, artefact control, biochemical, MLSMR library, data from PS, PMK, MK assays | compound absorbance at 340 nm, fold over control | fold change at 10 µM | 65,000 tested, under 10 active | AID 708, 2007;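 active = at 10 µM dose, initial 340 nm absorbance at least 2 fold that of control wells; inactive = change under 2 fold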;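 also: initial absorbance extrapolated from kinetic A340 decline of NADH oxidation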
DPM-DC inhibit: S. pneumoniae DPM-DC inhibitors, primary screen, biochemical, PK/LDH-coupled NADH fluorescence | diphosphomevalonate decarboxylase (Streptococcus pneumoniae D39) | purified DPM-DC | calls only at 10 µM | 0.49% of 65,000 active | AID 556, 2006;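 active = the 320 compounds with the highest percent inhibition in the single-dose primary screen, excluding strongly autofluorescent ones, cut at about 32% in these data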;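 also: kinetic rate of NADH fluorescence loss reporting ADP formed by the decarboxylase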
Fluor 339 460: intrinsic fluorescence of library compounds, ex339/em460 – biochemical, MLSMR library, data from DPM-DC assay, artefact control, profiling panel; compound autofluorescence, ex339/em460 nm, NADH buffer; stronger effect = higher value; 1 = no-compound wells, NADH background; 5.5% of 65,000 active; fluorescence fold increase at 10 µM; AID 709, 2007;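 active = at 10 µM, mean starting fluorescence two-fold or more over control wells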;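 also: signal is the first read of a kinetic run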
Spn PMK inh: S. pneumoniae PMK inhibitors, primary screen, biochemical, mevalonate pathway, pilot trial included. AID 539, 2006. inhibition, % at 10 µM. 0.49% of 65,000 active. purified PMK, PK/LDH-coupled NADH absorbance 340 nm;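 active = top-ranked compounds by inhibition in the single 10 µM screen, taking a fixed number of the strongest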;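 also: 0% = full reaction with DMSO carrier and 100% = background rate without enzyme reaction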
MK inhibit: S. pneumoniae MK inhibitors, primary screen, biochemical, PK/LDH-coupled NADH absorbance. purified MK, PK/LDH-coupled NADH absorbance 340 nm. AID 555, 2006. mevalonate kinase [Streptococcus pneumoniae D39]. inhibition, % at 10 µM. 0.48% of 65,000 active;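 active = ranked among the strongest by inhibition in the single 10 µM screen, a fixed top-ranked set picked for dose follow-up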
* hit, by the source's call.

What do the screens show for `N#Cc1sc2nc(-c3ccccc3)cc(-c3ccco3)c2c1N`?
NADH enzymes: 6.0%; A340 absorber: 1.06; DPM-DC inhibit: inactive; Fluor 339 460: 1.32; Spn PMK inh: 8.0; MK inhibit: 10.0

What do the screens show for `CCN=C1Cn2c(nc3scc(-c4ccccc4)c3c2=O)CN1CC`?
NADH enzymes: 4.0%; A340 absorber: 1.03; DPM-DC inhibit: inactive; Fluor 339 460: 2.37*; Spn PMK inh: 4.0; MK inhibit: 0.0

How did O=C(COc1nnc2ccccn12)N1CCN(S(=O)(=O)c2ccccc2)CC1 do in these assays?
NADH enzymes: 4.0%; A340 absorber: 1.01; Fluor 339 460: 3.42*; Spn PMK inh: 13.0; MK inhibit: 12.0

What do the screens show for `CCc1ccccc1NC(=O)CSC1=C(C#N)C(c2ccc3c(c2)OCO3)C2=C(CCCC2=O)N1` (centres undefined)?
NADH enzymes: 4.0%; A340 absorber: 1.05; DPM-DC inhibit: inactive; Fluor 339 460: 1.18; Spn PMK inh: 4.0; MK inhibit: 8.0

What do the screens show for `C=CCn1c(=O)c2c(C)c(C)sc2n2c(Nc3ccccc3)nnc12`?
NADH enzymes: 3.0%; A340 absorber: 1.06; DPM-DC inhibit: inactive; Fluor 339 460: 1.15; Spn PMK inh: 9.0; MK inhibit: 1.0

What do the screens show for `CN1/C(=C\C(=O)C(F)F)C(C)(C)c2ccccc21`?
NADH enzymes: 5.0%; A340 absorber: 1.03; DPM-DC inhibit: inactive; Fluor 339 460: 1.14; Spn PMK inh: 0.0; MK inhibit: 32.0

Results for c1ccc(-c2nnc3sc(-c4csc5c4CCCC5)nn23)cc1 ?
NADH enzymes: 4.0%; A340 absorber: 1.02; DPM-DC inhibit: inactive; Fluor 339 460: 1.1; Spn PMK inh: 12.0; MK inhibit: 0.0

How did CC(=O)c1sc2nc(-c3cccs3)cc(C(F)(F)F)c2c1N do in these assays?
NADH enzymes: 9.0%; A340 absorber: 1.06; DPM-DC inhibit: inactive; Fluor 339 460: 1.66; Spn PMK inh: 12.0; MK inhibit: 11.0

How did Cc1ccccc1N(C)S(=O)(=O)c1ccc2[nH]cc(C(=O)NCC3CCCO3)c(=O)c2c1 (centres undefined) do in these assays?
NADH enzymes: 16.0%; A340 absorber: 1.01; DPM-DC inhibit: inactive; Fluor 339 460: 2.15*; Spn PMK inh: 21.0; MK inhibit: 0.0

How did Cc1ccccc1Cn1ccc(NC(=O)c2cc3nc(-c4ccco4)cc(C(F)(F)F)n3n2)n1 do in these assays?
NADH enzymes: 8.0%; A340 absorber: 1.1; Fluor 339 460: 3.83*; Spn PMK inh: 12.0; MK inhibit: 4.0

What do the screens show for `O=C(NCC1CCCO1)c1cc(-c2ccco2)nc2ccccc12` (centres undefined)?
NADH enzymes: 9.0%; A340 absorber: 1.17; Fluor 339 460: 4.95*; Spn PMK inh: 9.0; MK inhibit: 8.0

What do the screens show for `N#Cc1nc(-c2cccs2)oc1N1CCN(c2ccccc2)CC1`?
NADH enzymes: 7.0%; A340 absorber: 1.04; Fluor 339 460: 3.69*; Spn PMK inh: 7.0; MK inhibit: 6.0

What do the screens show for `Cc1ccc2cc(-c3noc(C4CCCCC4)n3)c(=O)[nH]c2c1`?
NADH enzymes: 0.0%; A340 absorber: 1.11; Fluor 339 460: 2.19*; Spn PMK inh: 0.0; MK inhibit: 0.0

What do the screens show for `Cc1nn(-c2ccccn2)c2c1C(c1ccsc1)C1=C(CCCC1=O)N2` (centres undefined)?
NADH enzymes: 5.0%; A340 absorber: 1.11; Fluor 339 460: 4.9*; Spn PMK inh: 9.0; MK inhibit: 0.0

What do the screens show for `O=C(O)C1CC=CCC1C(=O)Nc1ccccc1Cl` (centres undefined)?
NADH enzymes: 5.0%; A340 absorber: 1.02; DPM-DC inhibit: inactive; Fluor 339 460: 1.02; Spn PMK inh: 11.0; MK inhibit: 3.0

What do the screens show for `O=S(=O)(c1ccc2nc(-c3ccco3)c(-c3ccco3)nc2c1)N1CCOCC1`?
NADH enzymes: 10.0%; A340 absorber: 1.04; DPM-DC inhibit: inactive; Fluor 339 460: 2.25*; Spn PMK inh: 11.0; MK inhibit: 13.0
